Measurements reported in PubChem BioAssay (NCATS).
Records with an inconclusive call do not appear. Unmarked numbers belong to inactive results. The source made the active and inactive calls. Calls come from the whole dose curve; as a rule, active = well fitted cell-killing curve with a large enough effect; inconclusive = small, poorly fitted or top-dose-only effect, or effect the other way; inactive = no such curve, though single readings can be large or run the other way.

Legend:
[1] = Quantitative High-Throughput drug screen in 47 multiple myeloma cell lines against the NCATS MIPE library collection: KMS28PE_JCRB cell viability assay (AID 1918983); note: nearly all actives have a fitted effect of over 35% in size
Outline: (§1)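 Readout: median RLU from CellTiter-Glo after 5 min at room temperature. Preceding step was 48 h drug treatment of 500 cells/well at 37 °C, 5% CO2, with DMSO-only and media-only control wells.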

[2] = Quantitative High-Throughput drug screen in 47 multiple myeloma cell lines against the NCATS MIPE library collection: XG6_PLB cell viability assay (AID 1919865); note: nearly all actives have a fitted effect of over 40% in size
Outline: as §1

[3] = Quantitative High-Throughput drug screen in 47 multiple myeloma cell lines against the NCATS MIPE library collection: VP6_DJ cell viability assay (AID 1919867); note: nearly all actives have a fitted effect of over 40% in size
Outline: as §1

[4] = Quantitative High-Throughput drug screen in 47 multiple myeloma cell lines against the NCATS MIPE library collection: PE2_PLB cell viability assay (AID 1919869); note: nearly all actives have a fitted effect of over 35% in size
Outline: as §1

[5] = Quantitative High-Throughput drug screen in 47 multiple myeloma cell lines against the NCATS MIPE library collection: OPM2_DSMZ cell viability assay (AID 1919872); note: nearly all actives have a fitted effect of over 30% in size
Outline: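 qHTS of the MIPE 4.0 collection: 500 myeloma cells/well, 48 h drug exposure at 37C in 5% CO2, then CellTiter-Glo for 5 min at room temperature before luminescence reading.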

[6] = Quantitative High-Throughput drug screen in 47 multiple myeloma cell lines against the NCATS MIPE library collection: KMS11_JCRBsus cell viability assay (AID 1919873); note: nearly all actives have a fitted effect of over 50% in size
Outline: as §1

[7] = Quantitative High-Throughput drug screen in 47 multiple myeloma cell lines against the NCATS MIPE library collection: KMS28BM_JCRB cell viability assay (AID 1919874); note: nearly all actives have a fitted effect of over 35% in size
Outline: as §1

[8] = Quantitative High-Throughput drug screen in 47 multiple myeloma cell lines against the NCATS MIPE library collection: L363_DSMZ cell viability assay (AID 1918984); note: nearly all actives have a fitted effect of over 40% in size
Outline: as §1

[9] = Quantitative High-Throughput drug screen in 47 multiple myeloma cell lines against the NCATS MIPE library collection: KMS34_JCRB cell viability assay (AID 1918985); note: nearly all actives have a fitted effect of over 40% in size
Outline: as §1

[10] = Quantitative High-Throughput drug screen in 47 multiple myeloma cell lines against the NCATS MIPE library collection: OCIMY7_PLB cell viability assay (AID 1918987); settings: OCI-MY7 myeloma viability, CellTiter-Glo ATP, 48 h; viability (% of DMSO): at 45.8 µM (top of the series); note: nearly all actives have a fitted effect of over 65% in size
Outline: as §1

[11] = Quantitative High-Throughput drug screen in 47 multiple myeloma cell lines against the NCATS MIPE library collection: OCIMY5_PLB cell viability assay (AID 1918988); note: nearly all actives have a fitted effect of over 65% in size
Outline: as §1

[12] = Quantitative High-Throughput drug screen in 47 multiple myeloma cell lines against the NCATS MIPE library collection: OPM1_PLB cell viability assay (AID 1918989); note: nearly all actives have a fitted effect of over 40% in size
Outline: as §1

[13] = Quantitative High-Throughput drug screen in 47 multiple myeloma cell lines against the NCATS MIPE library collection: SKMM1_PLB cell viability assay (AID 1919863); settings: SKMM1 myeloma viability, CellTiter-Glo ATP, 48 h; viability: active compounds read low; note: nearly all actives have a fitted effect of over 35% in size
Outline: as §1

[14] = Quantitative High-Throughput drug screen in 47 multiple myeloma cell lines against the NCATS MIPE library collection: U266_ATCC cell viability assay (AID 1919864); note: nearly all actives have a fitted effect of over 35% in size
Outline: as §1

[15] = Quantitative High-Throughput drug screen in 47 multiple myeloma cell lines against the NCATS MIPE library collection: XG1_PLB cell viability assay (AID 1919866); note: nearly all actives have a fitted effect of over 35% in size
Outline: as §1

[16] = Quantitative High-Throughput drug screen in 47 multiple myeloma cell lines against the NCATS MIPE library collection: UTMC2_PLB cell viability assay (AID 1919868); settings: CellTiter-Glo ATP luminescence, 48 h; viability (% of DMSO control): at 45.8 µM (top of the series); note: nearly all actives have a fitted effect of over 55% in size
Outline: as §1

[17] = Quantitative High-Throughput drug screen in 47 multiple myeloma cell lines against the NCATS MIPE library collection: PCM6_Riken cell viability assay (AID 1919870); note: nearly all actives have a fitted effect of over 30% in size
Outline: as §1

[18] = Quantitative High-Throughput drug screen in 47 multiple myeloma cell lines against the NCATS MIPE library collection: RPMI8226_ATCC cell viability assay (AID 1919871); note: nearly all actives have a fitted effect of over 30% in size
Outline: as §1
Potency is the fitted concentration of half-maximal effect.

What does the source list for `CC(=CC(=O)Nc1ccccc1C(=O)O)c1ccc2ccccc2c1`?
Potency [1]: inactive; Potency [2]: 7.43 µM (active); Potency [3]: 18.7 µM (active); Potency [4]: 23.5 µM (active); Potency [5]: inactive; Potency [6]: inactive; Potency [7]: inactive

Which results are given for `O=C1NC(=O)C(=Cc2ccc3nccc(-c4ccncc4)c3c2)S1`?
Potency [8]: 0.0469 µM (active); Potency [9]: 0.296 µM (active); Potency [10]: 0.0662 µM (active); Potency [11]: 0.526 µM (active); Potency [12]: 0.0743 µM (active); Potency [13]: 0.59 µM (active); Potency [14]: 0.418 µM (active); Potency [2]: 0.0833 µM (active); Potency [15]: 0.0332 µM (active); Potency [3]: 0.132 µM (active); Potency [16]: 0.0372 µM (active); Potency [4]: 0.0469 µM (active); Potency [17]: 0.166 µM (active); Potency [18]: 0.235 µM (active); Potency [6]: 0.0662 µM (active); Potency [7]: 0.372 µM (active)

With `Nc1ccc(C(=O)Nc2cccc(-c3nc(N4CCOCC4)c4oc5ncccc5c4n3)c2)cn1` as the compound, how does the Potency [8] read?
Its Potency is 1.18 µM (active).

What about the Potency [9] of the same compound?
Its Potency is 7.43 µM (active).

What about the Potency [10] of the same compound?
The Potency was 3.32 µM (active).

And the Potency [11]?
Its Potency is 5.9 µM (active).

What about the Potency [12] of the same compound?
The Potency was 1.48 µM (active).

And the Potency [13]?
Its Potency is 23.5 µM (active).

What about the Potency [14] of the same compound?
Its Potency is 20.9 µM (active).

What about the Potency [2] of the same compound?
The Potency was 2.96 µM (active).

And the Potency [15]?
The Potency was 5.9 µM (active).

And the Potency [3]?
Its Potency is 4.18 µM (active).

What about the Potency [16] of the same compound?
The Potency was 3.32 µM (active).

What about the Potency [4] of the same compound?
The Potency was 2.09 µM (active).

And the Potency [17]?
Its Potency is 5.9 µM (active).

What about the Potency [5] of the same compound?
Its Potency is 5.26 µM (active).

And the Potency [7]?
Its Potency is 26.4 µM (active).

What does the source list for `C[C@]12CC[C@@H]3c4ccc(O)cc4CC[C@H]3[C@H]1CC[C@H]2O`?
Potency [1]: 29.6 µM (active); Potency [10]: 5.9 µM (active); Potency [11]: 9.35 µM (active); Potency [12]: 16.6 µM (active); Potency [14]: 6.62 µM (active); Potency [2]: 5.9 µM (active); Potency [15]: 6.62 µM (active); Potency [3]: 8.33 µM (active); Potency [4]: 16.6 µM (active); Potency [18]: 18.7 µM (active); Potency [5]: 18.7 µM (active); Potency [6]: 14.8 µM (active); Potency [7]: 23.5 µM (active)

With `NS(=O)(=O)OC[C@@H]1C[C@@H](n2ccc3c(N[C@H]4CCc5ccccc54)ncnc32)C[C@H]1O` as the compound, how does the Potency [1] read?
The Potency was 0.935 µM (active).

What about the Potency [10] of the same compound?
The Potency was 0.743 µM (active).

And the Potency [11]?
The Potency was 16.6 µM (active).

What about the Potency [12] of the same compound?
The Potency was 16.6 µM (active).

What about the Potency [13] of the same compound?
The Potency was 1.05 µM (active).

What about the Potency [14] of the same compound?
Its Potency is 8.33 µM (active).

And the Potency [15]?
Its Potency is 0.332 µM (active).

What about the Potency [3] of the same compound?
Its Potency is 1.48 µM (active).

What about the Potency [17] of the same compound?
The Potency was 6.62 µM (active).

What about the Potency [5] of the same compound?
Its Potency is “inactive”.

And the Potency [6]?
The Potency was 0.296 µM (active).

Which Potency [1] does the source give for `COC(=O)C1C2CC3c4[nH]c5cc(OC)ccc5c4CCN3CC2CC(OC(=O)c2cc(OC)c(OC)c(OC)c2)C1OC` (stereo not given) here?
Its Potency is 14.8 µM (active).

And the Potency [11]?
Its Potency is 16.6 µM (active).

And the Potency [14]?
The Potency was 23.5 µM (active).

What about the Potency [17] of the same compound?
The Potency was 16.6 µM (active).

And the Potency [18]?
The Potency was 16.6 µM (active).

And the Potency [5]?
The Potency was “inactive”.

What about the Potency [6] of the same compound?
Its Potency is 29.6 µM (active).

What about the Potency [7] of the same compound?
Its Potency is 20.9 µM (active).
